Most compounds without a hit are left out; they make up all but 21% or so of the library.
Gal4-VP16 FLuc = counter-screen for ROR gamma inhibitors: Gal4-VP16 reporter | Drosophila S2 Gal4-VP16 UAS-luciferase, luminescence, 20 h | Potency, µM (titrated, usually from 53.6 µM), without a hit: at the top dose activity, negative = inhibition, most hits filed as inhibitors | 310,000 compounds, 3.5% hits;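 also: Gal4-VP16 expression switched on by copper sulfate through the metallothionein promoter; potency is read from the fitted curve at half-maximal effect; nearly all actives have a fitted effect of over 50% in size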
IL-1B inflam inh = inflammasome signaling inhibition, IL-1 beta readout. 360,000 compounds, 4.7% hits. THP-1 LPS/ATP IL-1B secretion, AlphaLISA, 16 h; hits give low values. activity change, % at 57.5 µM; in the data active = activity change below about -50%; inconclusive = mostly about -30% to -49%
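Secreted IL-1B measured by AlphaLISA bead assay after 16 h compound exposure of THP-1 cells; compounds (final up to 57.5 uM) added 1 h before LPS (250 ng/mL) and ATP (1.25 mM) stimulation; lower signal means less secretion.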
RORgamma inh = inhibitors of mouse ROR gamma transcriptional activity | Potency, µM (doses to about 53.6 µM), for the others: at the top dose activity change, negative = inhibition, hits mostly inhibitors | 310,000 compounds, 5.4% hits | AID 2551 | P51450 | Drosophila S2 Gal4-RORgamma UAS-luciferase reporter, 20 h; also: potency is read from the fitted curve at half-maximal effect; nearly all actives have a fitted effect of over 60% in size
Target sequence (P51450 whole entry, looked up, the tested form may be a part): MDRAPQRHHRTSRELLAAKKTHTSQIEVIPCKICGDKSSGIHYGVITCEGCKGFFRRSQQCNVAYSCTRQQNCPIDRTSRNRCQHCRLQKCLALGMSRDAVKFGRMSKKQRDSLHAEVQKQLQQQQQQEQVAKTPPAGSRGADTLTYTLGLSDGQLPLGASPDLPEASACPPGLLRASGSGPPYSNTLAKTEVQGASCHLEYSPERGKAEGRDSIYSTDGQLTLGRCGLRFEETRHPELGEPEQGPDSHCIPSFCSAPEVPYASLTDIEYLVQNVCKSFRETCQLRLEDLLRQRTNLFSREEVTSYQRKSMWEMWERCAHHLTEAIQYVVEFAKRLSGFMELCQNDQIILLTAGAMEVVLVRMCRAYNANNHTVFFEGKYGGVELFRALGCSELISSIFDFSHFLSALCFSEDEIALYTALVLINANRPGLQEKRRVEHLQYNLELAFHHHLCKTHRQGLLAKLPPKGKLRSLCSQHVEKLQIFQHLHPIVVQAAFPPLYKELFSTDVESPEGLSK
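Using a luciferase readout, inhibitors were identified by reduced reporter activity in Drosophila cells coexpressing a copper-inducible Gal4–ROR gamma fusion and UAS-driven Photinus luciferase, incubated 20 hr after 700 uM copper sulfate.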
TDP1 cell CPT = DT40-hTDP1 cell growth loss with CPT | Potency, µM (series often up to 46.2 µM), for inactives: at the highest dose activity change, negative = growth inhibition, most hits filed as inhibitors | 420,000 compounds, 12% hits | chicken DT40 Tdp1-/-;hTDP1 cells + 20 nM CPT, ATP luminescence, 48 h | AID 686979; also: potency is read from the fitted curve at half-maximal effect; nearly all actives have a fitted effect of over 55% in size
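Chicken DT40 Tdp1-/- cells stably complemented with human TDP1 were seeded at 400 cells/well in medium containing 20 nM camptothecin, exposed to pin-transferred compounds, and grown at 37 °C for at least 48 hr. Viability was read as ATP luminescence.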
TDP1 cell noCPT = qHTS for Inhibitors of human tyrosyl-DNA phosphodiesterase 1 (TDP1): qHTS in cells in absence of CPT | DT40 Tdp1-/- hTDP1 cells, no CPT, ATP luminescence, 48 h | Potency, µM (doses to about 46.2 µM), for inactives: at the highest dose activity change, negative = growth inhibition, actives largely listed as inhibitors | 420,000 compounds, 15% hits | AID 686978, 2013; also: potency is read from the fitted curve at half-maximal effect; nearly all actives have a fitted effect of over 55% in size
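No-CPT arm: Tdp1-/-;hTDP1 DT40 cells (400/well) plus compounds, incubated ≥48 hr at 37 °C. Readout CellTiter-Glo luminescence.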
ELG1 DNA repair = blocks ELG1-dependent DNA repair in HEK293T cells; AID 504467; 330,000 compounds, 2.3% hits; HEK293T ELG1-luciferase reporter, luminescence, 16 h; DNA damage induced by 5-fluorouridine; Potency, µM (series often up to 46.1 µM), inactives show at the top dose activity change, negative = inhibition, hits mostly inhibitors; also: potency is read from the fitted curve at half-maximal effect; nearly all actives have a fitted effect of over 55% in size
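Step one: seed 2,000 cells per well. Step two: pin-transfer compound or DMSO alongside 5-fluorouridine. Step three: incubate 16 hr, 37 °C, 5% CO2. Step four: add ONE-Glo, wait 30 min, read luminescence.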
* = called active by the depositor; ? = inconclusive; nt = no result given; [ ] = another dose, or the depositor's remark. Unless noted, calls follow the shape of the dose curve; as a rule, active = well fitted curve in the direction sought with a large enough effect; inconclusive = small, poorly fitted or top-dose-only effect, or another doubt; inactive = no such curve, though single readings can be large; an effect the other way counts as inactive or inconclusive. % is scaled to controls: 0 for no effect and ±100 for the full control effect.

SMILES	Gal4-VP16 FLuc	IL-1B inflam inh	RORgamma inh	TDP1 cell CPT	TDP1 cell noCPT	ELG1 DNA repair
Cc1ccc(CC(=O)NCc2ccc(F)cc2)cc1	-21%	0	19%	4.1µM*	4.6µM*	7%
COc1ccc(-c2nc(-c3ccccc3)c(-c3cc([N+](=O)[O-])ccc3C)[nH]2)cc1OC	-2%	-6	26%	23µM*	18µM*	10µM*
Cc1ccc([C@@H]2C[C@H]3[C@@H](CN2S(=O)(=O)c2ccc(Cl)cc2)C(=O)C[C@@H](c2ccc(Cl)cc2)N3S(=O)(=O)c2ccccc2C)cc1	nt	13	nt	-21%	?	nt
O=C(NC1CCSC1=O)c1ccccc1 (stereo not drawn)	-5%	-3	-2%	0%	-1%	9%
Cc1ccc2c(=O)cc(C(=O)N(Cc3ccccc3Cl)C3CCS(=O)(=O)C3)oc2c1 (stereo not drawn)	nt	nt	nt	-27%	?	nt
CCn1c(=O)c2cc(C(=O)N(C)c3ccc(OC)cc3OC)sc2c2ccccc21	3%	-7	19%	?	13µM*	?
CCOC(=O)c1c(S(=O)(=O)N2CCC(C(=O)Nc3cccc(C#N)c3)CC2)c(C)n(C)c1C	nt	nt	nt	-23%	-20%	nt
Nc1cc2c(cc1[N+](=O)[O-])-c1ccccc1C2=NO	nt	0	nt	21µM*	8.2µM*	nt
CC(C)COc1ccc(CSCCNC(=S)Nc2ccccc2)cc1	3.2µM*	-9	1.1µM*	?	15µM*	1%
NC(=O)N=Nc1c(O)[nH]c2ccc([N+](=O)[O-])cc12	-3%	33	2%	4%	10%	6%
Cc1cc(OCC(=O)NC2CC2)c2c(C)c(C)c(=O)oc2c1	1%	-1	-22%	-5%	?	?
Cc1ccc(CNc2nc(CN3CCNC(=O)C3)nc3ccccc23)o1	nt	nt	nt	?	-22%	nt
COc1cc(NC(=O)N2CCC(CN3CCOCC3)CC2)cc(OC)c1OC	nt	nt	nt	-20%	-14%	nt
CC1CC(C)(C)NC(=S)N1CC(=O)NCc1ccc(Cl)cc1 (stereo not drawn)	?	6	11µM*	-3%	-4%	10%
Cc1nn(-c2ccccc2)c(-c2ccccc2[N+](=O)[O-])c1CC#N	nt	10	nt	?	16µM*	nt
CCN(CC(=O)Nc1ccccc1OC)CC(=O)Nc1sccc1C#N	2%	10	14%	?	?	?
Cc1ccccc1CSc1cn(CCNC(=O)c2cccs2)c2ccccc12	nt	nt	nt	23µM*	?	nt
COc1ccc(NC(=S)N2CCN(c3ccc4c(c3)C3CCN(C(=O)OCc5ccccc5)C4C3)CC2)c(OC)c1 (stereo not drawn)	nt	4	nt	7.3µM*	5.2µM*	nt
CCCOP(=O)(c1ccccc1)c1ccccc1	2%	14	2%	21µM*	?	2%
CCc1nnc(NC(=S)Nc2ccccc2)s1	0.89µM*	8	0.28µM*	5.8µM*	-69%	?
CC1(C(=O)Nc2cccc3c2CCCC3)CCN1C(=O)c1cccc(F)c1 (stereo not drawn)	nt	-15	nt	-23%	?	nt
O=C(NCC(=O)N1CCN(S(=O)(=O)c2ccc3c(c2)OCCO3)CC1)c1ccccc1Cl	nt	0	nt	-12%	-20%	3%
COc1cc(C2c3c(-c4c(C)cc(C)cc4O)n[nH]c3C(=O)N2CCCOC(C)C)cc(OC)c1OC (stereo not drawn)	nt	nt	nt	?	-16%	nt
Cn1nc(-c2cccnc2)nc2c(=O)n(C)c(=O)nc1-2	nt	nt	nt	1.1µM*	1.3µM*	nt
COc1cc(Nc2cccc(-c3ccccc3)n2)cc(OC)c1OC	nt	20	nt	18µM*	?	nt
c1ccc(N2CCN(c3nc(-c4ccccn4)nc4ccccc34)CC2)cc1	1.6µM*	-21	0.28µM*	4.1µM*	4.6µM*	?

Source: PubChem
